The values below come from PubChem BioAssay.

Test [1] addresses ATP-dependent translocase ABCB1 (Homo sapiens) (UniProt P08183). In words: MDR1 (ABCB1) efflux transporter inhibition, cell-based (AID 377; in the data active = fluorescence slope change above about 50%). Particulars: MDR1-expressing cells, fluorescent substrate accumulation slope; stronger effect = higher value; concentration not given here.
Test [2] can be described thus: polyglutamine-triggered caspase-3 activation inhibitors, cell-based (AID 1583). Particulars: polyglutamine-induced caspase-3 activation, cell assay; stronger effect = higher value;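 tested at 10 µM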.
Test [3] is described as follows: suppressors of polyQ aggregation in yeast, 75Q-TubU reporter (AID 1593). Particulars: Yeast 75Q polyglutamine aggregation reporter.
Test [4] is described as follows: rescue of polyQ-huntingtin neuronal dysfunction in worms, whole organism, C. elegans mechanosensory neurons, N-terminal huntingtin (AID 1599). The following applies: touch response, stronger effect = higher value.
Test [5] in a line: inhibitors of mitochondrial cytochrome c release, biochemical, purified mitochondria (AID 1603).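 Also: mouse liver mitochondria challenged with calcium chloride; signal normalized to the plate average as 100%.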 The following applies: stronger effect = lower value.
The nature of test [6]: inhibitors of polyQ protein aggregation (AID 1604). The following applies: polyglutamine-induced protein aggregation inhibition assay; stronger effect = higher value; tested at 2.5 µM.
The nature of test [7]: enhancers of glutamate uptake in motor neurons, MN-1 cell line (AID 1612).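 Also: tested at 1 µM final; 0% = mean of DMSO vehicle wells on each plate; positive means more glutamate uptake than control and negative means less.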 Particulars: MN-1 motor neuron cells, stronger effect = higher value.
Test [8] in a line: reducers of polyQ inclusions in PC12 cells, cell-based, NGF-treated PC12, GFPQ80 (AID 1614).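 Also: lower means fewer inclusions and 0 means no inclusions at all.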 The following applies: PC12 NGF-treated GFP-polyQ80 inclusion reduction.
Test [9] can be described thus: suppressors of polyglutamine aggregation in yeast, 75Q-TubH (AID 1616). The following applies: S. cerevisiae 75Q-TubH polyglutamine aggregation suppression; stronger effect = higher value.
A short description of test [10]: hESC survival regulators, cell-based (AID 493140).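 Also: cells exposed to compounds for four days before counting.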 The following applies: human embryonic stem cell survival screen; stronger effect = higher value.

Inconclusive results are not listed. For part of these data: Entries with a potency or affinity are not part of this list. Calls of active or inactive are those of the source. Unless noted, no rule for the calls is given here.

Chain of ATP-dependent translocase ABCB1 (Homo sapiens) (P08183 whole entry, looked up): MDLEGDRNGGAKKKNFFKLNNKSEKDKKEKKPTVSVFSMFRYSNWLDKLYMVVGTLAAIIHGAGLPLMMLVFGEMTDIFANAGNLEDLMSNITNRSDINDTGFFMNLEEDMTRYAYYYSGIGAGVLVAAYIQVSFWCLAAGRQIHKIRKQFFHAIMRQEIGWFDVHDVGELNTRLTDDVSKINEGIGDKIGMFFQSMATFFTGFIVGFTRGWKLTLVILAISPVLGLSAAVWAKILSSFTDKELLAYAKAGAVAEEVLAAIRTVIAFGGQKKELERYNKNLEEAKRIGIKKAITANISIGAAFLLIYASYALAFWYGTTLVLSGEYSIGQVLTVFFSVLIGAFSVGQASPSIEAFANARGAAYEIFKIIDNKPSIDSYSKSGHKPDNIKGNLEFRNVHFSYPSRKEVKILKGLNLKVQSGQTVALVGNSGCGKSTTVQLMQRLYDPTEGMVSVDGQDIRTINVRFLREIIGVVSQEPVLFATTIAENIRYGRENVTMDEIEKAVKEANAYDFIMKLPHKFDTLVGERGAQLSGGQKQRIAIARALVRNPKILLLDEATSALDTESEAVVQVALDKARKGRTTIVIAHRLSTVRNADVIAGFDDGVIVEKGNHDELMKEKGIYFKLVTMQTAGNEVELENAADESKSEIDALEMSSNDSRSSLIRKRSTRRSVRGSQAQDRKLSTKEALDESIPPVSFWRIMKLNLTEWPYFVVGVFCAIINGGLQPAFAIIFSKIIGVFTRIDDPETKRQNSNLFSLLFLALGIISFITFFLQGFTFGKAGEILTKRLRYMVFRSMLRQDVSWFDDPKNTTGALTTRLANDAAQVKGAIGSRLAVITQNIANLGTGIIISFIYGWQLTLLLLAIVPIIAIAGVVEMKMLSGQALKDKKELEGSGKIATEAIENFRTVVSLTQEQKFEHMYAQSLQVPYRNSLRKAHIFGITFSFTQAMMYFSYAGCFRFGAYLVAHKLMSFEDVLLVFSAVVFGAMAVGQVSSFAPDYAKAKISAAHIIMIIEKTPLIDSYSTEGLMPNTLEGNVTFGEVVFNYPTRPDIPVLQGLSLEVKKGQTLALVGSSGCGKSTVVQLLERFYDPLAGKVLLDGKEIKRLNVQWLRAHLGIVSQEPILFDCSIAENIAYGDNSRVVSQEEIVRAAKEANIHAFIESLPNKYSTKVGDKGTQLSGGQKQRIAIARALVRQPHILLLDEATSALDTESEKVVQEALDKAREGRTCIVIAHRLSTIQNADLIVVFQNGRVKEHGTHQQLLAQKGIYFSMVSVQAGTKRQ

For orientation: inhibition means the change of the read-out against control, counted positive when it falls. With `OC(CCN1CCCCC1)(c1ccccc1)c1ccccc1`, the fluorescence slope change in test [1] is 18.2% (inactive). Besides, the inhibition in test [2] was 19.5%. The score in test [3] was 1.21. In test [4], this molecule showed a rescue above control of 10.4. Further, in test [5], the cytochrome c release ratio came out at 1.45. This molecule also showed an inhibition of aggregation in [6] of 65%. For the same molecule, the glutamate uptake change in test [7] was -4.45%. This molecule also registered an inclusion score in [8] of 2. In addition, the aggregation suppression score in [9] was determined as 1.43. In addition, the survival in test [10] was 3.42 (inactive).

Turning to `CN1C(C(=O)Nc2ccccn2)=C(O)c2sccc2S1(=O)=O`, in [2], the inhibition was -15.4%. In test [3], the score was determined as 0.84. In addition, in test [4], the rescue above control is -5.04. Moreover, the cytochrome c release ratio in test [5] was found to be 1.03. Also, the inhibition of aggregation in [6] was determined as 69.7%. In test [7], the glutamate uptake change is -15.9%. The molecule also gave an inclusion score in test [8] of 2. The molecule further came in with an aggregation suppression score in [9] of 0.632. The survival in test [10] was 5.08 (inactive).

`CCCCN(CCCC)CCCOC(=O)c1ccc(N)cc1`: the fluorescence slope change in [1] is 85.2% (active). Besides, in test [2], the inhibition came to 5.65%. This molecule gave a score in test [3] of 1.13. Also, the rescue above control in test [4] is -6.3. Besides, the cytochrome c release ratio in test [5] stood at 0.76. Also, in test [6], the inhibition of aggregation stood at 39.2%. Also, the glutamate uptake change in [7] was -0.54%. The molecule further had an inclusion score in test [8] of 2. Also, the aggregation suppression score in test [9] amounted to 1.28. In addition, in [10], the survival was 2.17 (inactive).

Regarding `Nc1ccc(S(=O)(=O)Nc2cnc3ccccc3n2)cc1`, the inhibition in [2] came out at 26.1%. Moreover, the score in test [3] is 1.42. Moreover, the rescue above control in [4] worked out at 9.63. In addition, in test [5], the cytochrome c release ratio amounted to 1.1. For the same molecule, the inhibition of aggregation in [6] was 22.7%. In addition, the glutamate uptake change in test [7] came to 6.13%. Besides, in test [8], the inclusion score came to 2. For the same molecule, in [9], the aggregation suppression score came out at 1.52. Besides, the survival in [10] is 3.75 (inactive).

As for `CCN(CCCCOC(=O)c1ccc(OC)c(OC)c1)C(C)Cc1ccc(OC)cc1` (stereo not given), the fluorescence slope change in test [1] is -44.1% (inactive). Moreover, the inhibition in [2] was 24.4%. This molecule also displayed a score in test [3] of 1.51. Also, the rescue above control in [4] amounted to 1.7. In addition, the cytochrome c release ratio in test [5] amounted to 0.92. For the same molecule, the inhibition of aggregation in [6] is 65.1%. The glutamate uptake change in test [7] was 1.65%. Besides, the inclusion score in test [8] was 2. This molecule gave an aggregation suppression score in [9] of 1.35. The survival in test [10] was 13.9 (inactive).

Regarding `O=C(O)c1ccccc1OP(=O)(O)O`, in test [2], the inhibition was 6.6%. The score in [3] came to 0.8. Further, the rescue above control in test [4] was -8.86. For the same molecule, the cytochrome c release ratio in test [5] was 1.13. In test [6], this molecule returned an inhibition of aggregation of 61%. Further, the glutamate uptake change in test [7] is -7.63%. The inclusion score in [8] was determined as 2. In test [9], this molecule had an aggregation suppression score of 0.8. Besides, the survival in [10] was 6.17 (inactive).

For the molecule `Cn1c(=O)c2c(ncn2CCO)n(C)c1=O`, the fluorescence slope change in test [1] is 50.2% (active). Moreover, in test [2], the inhibition was -0.98%. This molecule also yielded a score in [3] of 1.29. This molecule also came in with a rescue above control in test [4] of -7.41. Moreover, the cytochrome c release ratio in test [5] worked out at 1.08. Moreover, in test [6], the inhibition of aggregation came to 56.7%. For the same molecule, the glutamate uptake change in test [7] worked out at 2.77%. Moreover, in test [8], the inclusion score stood at 2. The same molecule displayed an aggregation suppression score in [9] of 1.2. For the same molecule, in test [10], the survival was 29.2 (inactive).

`CCn1cc(C(=O)O)c(=O)c2cnc(N3CCCC3)nc21`: the fluorescence slope change in test [1] was 55.2% (active). In addition, in test [2], the inhibition is -13.1%. Also, the score in [3] is 0.98. In addition, the rescue above control in test [4] is 7.28. In test [5], the cytochrome c release ratio was 1.33. In test [6], this molecule registered an inhibition of aggregation of 85.9%. For the same molecule, in test [7], the glutamate uptake change is -9.95%. The inclusion score in [8] is 2. Moreover, the aggregation suppression score in test [9] turned out to be 1.27. In test [10], the survival was 4.5 (inactive).

For `CC1(C)S[C@@H]2[C@H](NC(=O)[C@H](N)c3ccccc3)C(=O)N2[C@H]1C(=O)O`, the inhibition in test [2] was found to be 14.1%. The same molecule registered a score in test [3] of 1.62. The molecule further had a rescue above control in test [4] of -3.83. Besides, in [5], the cytochrome c release ratio was 1.35. The inhibition of aggregation in test [6] is 80.3%. In addition, the glutamate uptake change in test [7] is -16.2%. This molecule also returned an inclusion score in test [8] of 2. Besides, in test [9], the aggregation suppression score was 1.58. Also, the survival in [10] was 14.2 (inactive).

Take `CC(=O)N(O)CCCCCNC(=O)CCC(=O)N(O)CCCCCNC(=O)CCC(=O)N(O)CCCCCN`: the inhibition in [2] is -1.64%. Further, the score in test [3] stood at 0.93. In test [4], this molecule gave a rescue above control of -3.69. In test [5], the cytochrome c release ratio is 0.93. Also, the inhibition of aggregation in test [6] came to 63.2%. Further, the glutamate uptake change in [7] is -8.52%. The molecule further came in with an inclusion score in test [8] of 2. This molecule also came in with an aggregation suppression score in [9] of 1.05. Also, in [10], the survival is 4 (inactive).

Regarding `CC(C)(Sc1cc(C(C)(C)C)c(O)c(C(C)(C)C)c1)Sc1cc(C(C)(C)C)c(O)c(C(C)(C)C)c1`, the fluorescence slope change in test [1] is 6.4% (inactive). In test [2], the inhibition is -32.2%. For the same molecule, the score in [3] came to 0.29. The molecule further yielded a rescue above control in [4] of -10.5. In test [5], the cytochrome c release ratio amounted to 0.46. Further, the inhibition of aggregation in test [6] turned out to be 23.1%. For the same molecule, the glutamate uptake change in test [7] was -0.51%. In [8], the inclusion score came out at 2. The molecule also had an aggregation suppression score in [9] of 0.634. In addition, the survival in [10] was 7.33 (inactive).
